The list is not random: actives were taken first. Their share in the collection is about 12%.
USP17 block – inhibitors of human USP17 deubiquitinase | purified USP17, Ub-rhodamine cleavage fluorescence, 3 h | inhibition, % at 50 µM | A8MUK1 | 47,000 compounds, 6.5% hits
USP8 block – blocks human USP8 ubiquitin-rhodamine cleavage. P40818. purified USP8, Ub-rhodamine cleavage fluorescence, 30 min. inhibition, % at 20 µM. 47,000 compounds, 4.2% hits. AID 1645853
USP7 inh – inhibitors of human USP7 deubiquitinase; purified USP7, Ub-rhodamine cleavage fluorescence; inhibition, % at 20 µM; 47,000 compounds, 0.3% hits; AID 1645854
USP30 block – inhibitors of human USP30 deubiquitinase. Q70CQ3. purified USP30, Ub-rhodamine cleavage fluorescence. inhibition, % at 25 µM. 47,000 compounds, 5.3% hits. AID 1645860
UCHL1 block – blocks human UCHL1 ubiquitin-rhodamine cleavage; purified UCHL1, Ub-rhodamine cleavage fluorescence; AID 1645859; inhibition, % at 20 µM; P09936; 47,000 compounds, 0.2% hits
USP10 inh – inhibitors of human USP10 deubiquitinase | inhibition, % at 20 µM | 47,000 compounds, 1.1% hits | purified USP10, Ub-rhodamine fluorescence, 60 min | AID 1645856 | Q14694
* = called active by the depositor; · = no result given. No stated cut-off is given here; in the data, active means inhibition above about 30%; inactive means the rest.

SMILES | USP17 block | USP8 block | USP7 inh | USP30 block | UCHL1 block | USP10 inh
CCc1cc(=O)n(CC(=O)Nc2cc(F)cc(F)c2)c(N2CCOCC2)n1 | 2 | -5 | 4 | 17 | 0 | 1
COc1ccc(C2CCCCCN2C(=O)c2ccnc(C)n2)cc1 (centres undefined) | 5 | 11 | 4 | 8 | 1 | -2
Cc1c2oc3c(C)ccc(C(=O)NC4C(=O)N[C@@H](C(C)C)C(=O)N5CCCC5C(=O)N(C)CC(=O)N(C)C(C(C)C)C(=O)OC4C)c3nc-2c(C(=O)NC2C(=O)N[C@H](C(C)C)C(=O)N3CCCC3C(=O)N(C)CC(=O)N(C)C(C(C)C)C(=O)OC2C)c(N)c1=O (some centres undefined) | 62* | 17 | -15 | -112 | 2 | -2
CC1CCc2onc(C(=O)N3CCN(c4ccccn4)CC3)c2C1 (centres undefined) | -1 | 7 | 1 | 6 | 2 | 0
CCCCc1nc(SCC(=O)Nc2ccc(Br)cc2)c2c3c(sc2n1)COC(C)(C)C3 | 22 | 28 | 8 | 20 | 4 | 3
Cc1cc(=O)oc2cc(OC(=O)C3CCN(C(=O)c4ccc(Cl)cc4)CC3)ccc12 | 8 | 16 | 2 | 50* | 3 | 1
CNC(=O)Cn1cnc2c(c(C)c(C)n2-c2ccc(Cl)cc2)c1=O | 50* | 0 | -28 | -38 | -3 | -1
CCN(CC)c1ccc2c(c1)OC(=O)NC2(c1ccc(OC)cc1)C(F)(F)F (centres undefined) | -3 | 0 | 6 | -11 | 2 | -10
COc1ccc(C(CNC(=O)c2cc(-c3ccc(Cl)cc3)on2)N2CCOCC2)cc1 (centres undefined) | · | 40* | 8 | 29 | -1 | 25
O=C1Nc2cc(C(=O)N3CCCC3)ccc2NC1CS(=O)(=O)Cc1ccc(F)cc1Cl (centres undefined) | -13 | 35* | -16 | -260 | -4 | -4
O=c1c2ccccc2n(Cc2ccccc2)c(=O)n1Cc1nc(-c2ccccc2)no1 | 11 | 17 | 11 | 30* | 1 | 12
Cc1ccc(-n2ccnc(NC(=O)c3ccccn3)c2=O)cc1C | · | -153 | -5 | -11 | -2 | -2
O=C(/C=C/c1ccccc1)Nc1c2c(nc3c1CCC3)CCCC2 | 21 | 11 | 7 | 40* | 1 | -4
O=C(C1CCC(=O)N1S(=O)(=O)c1ccccc1)N1CCN(c2ccccc2F)CC1 (centres undefined) | -6 | -2 | 1 | 0 | 0 | -3
Cc1ccc(Cn2nnc3c(=O)[nH]c(C4CCN(S(=O)(=O)c5ccc(S(=O)(=O)NC6CCCC6)cc5)CC4)nc32)cc1 | -20 | -228 | 10 | 20 | 5 | 34*
O=C(CSc1c[nH]c2ccccc12)Nc1ccc2c(c1)OCO2 | -15 | 6 | -4 | -11 | 2 | 2
Cc1cccc(NC(=O)c2noc3c2CCCC3)n1 | 4 | 3 | -1 | · | 2 | 2
Cn1c(CN2CCOCC2)nnc1SCC(=O)c1ccc(Br)cc1 | 7 | 9 | 2 | 5 | -1 | 0
O=C(NCC1CCCO1)c1cc(=O)[nH]c2ccc(S(=O)(=O)Nc3ccc(F)cc3)cc12 (centres undefined) | 2 | 6 | 0 | -22 | -2 | -3
O=c1c2[nH]c3ccc(Br)cc3c2ncn1CCN1CCCC1 | 6 | -4 | -120 | 2 | 0 | -1
Cc1c(C)n(-c2ccccc2)c2ncn(CC(=O)NC(C)c3ccccc3)c(=O)c12 (centres undefined) | · | 20 | 8 | 75* | 6 | 20
CN1CC(c2nc3ccccc3n2CCCOc2ccc(Cl)cc2)CC1=O (centres undefined) | 1 | 18 | -25 | -7 | -1 | -4
Cc1cc(CNC(=O)c2cc3ccccc3oc2=O)nn1C | -7 | 4 | 0 | 4 | 0 | 1
O=C(NCCCN1CCc2ccccc2C1)c1cc2c(s1)CS(=O)(=O)C2 | 62* | 46* | 0 | -26 | -6 | -11
O=C(Nc1ccc2c(c1)OCCO2)c1cccc2nc3ccccc3nc12 | 41* | 37* | 9 | 75* | 8 | 1
SMILES | USP17 block | USP8 block | USP7 inh | USP30 block | UCHL1 block | USP10 inh
COC(=O)c1cn(CC(=O)N2CCCc3ccccc32)c2ccccc12 | 41* | 9 | 4 | 17 | 3 | 0
Cc1cccc(NC(=O)Cn2cnc3c(c(C)c(C)n3-c3ccccc3)c2=O)c1 | 23 | 0 | 0 | 0 | 1 | -1
CC(=O)N1c2ccccc2NC2=C(C(=O)CC(c3ccc(C)cc3)C2)C1c1cccnc1 (centres undefined) | 3 | 17 | 7 | 23 | 2 | 3
CCOC(=O)C1=C(C(F)(F)F)NC(=O)CC1 | 2 | 12 | 3 | 5 | -1 | -1
O=C(c1ccc2cc[nH]c2c1)N1CCC(Nc2cccnc2)C1 (centres undefined) | 68* | 83* | -29 | -42 | 21 | 10
Cn1c(COc2ccccc2)nnc1SCc1cc(=O)c2cc(Cl)ccc2[nH]1 | 8 | 33* | -4 | 4 | -2 | 10
O=S(=O)(c1ccccc1)N1CCN(c2ccc(-c3cccnc3)nn2)CC1 | 49* | -172 | 0 | -6 | 0 | 1
COc1cccc(/C=C/c2nc3ccccc3c(=O)n2-c2cc(Cl)ccc2C)c1OC | 9 | 9 | 9 | · | 6 | 4
CC1CCc2[nH]c3ccc(C(=O)N4CCC(C(=O)O)CC4)cc3c2C1 (centres undefined) | 12 | 27 | 1 | 5 | 4 | -2
Cc1ccc(-c2cc3c(=O)n(Cc4noc(CN5CCCCC5)n4)ccn3n2)cc1 | 4 | 8 | 1 | 0 | 0 | -1
NC(=O)Cn1c(=O)n(Cc2ccc(C(=O)NC3CCCC3)cc2)c(=O)c2ccccc21 | 53* | 26 | 5 | 29 | 4 | -3
O=C1N(c2ccccc2)C2CS(=O)(=O)CC2N1c1ccc([N+](=O)[O-])cc1 (centres undefined) | 30* | 0 | -23 | · | 2 | 0
O=C(Nc1cc(S(=O)(=O)Nc2ccc(Cl)cc2)ccc1O)c1cc2c(s1)CCC2 | 14 | 99* | 60* | 20 | 33* | 70*
CC(C)CC(NC(=O)c1ccc(Cl)cc1Cl)c1nc2ccccc2[nH]1 (centres undefined) | 69* | 89* | -1 | -45 | 14 | 13
CCOC(=O)N1CCC(NC(=O)CCn2c(=S)oc3ccccc32)CC1 | 26 | -9 | 2 | 34* | -4 | 7
O=C1C(Nc2ccccc2)=CC(c2ccc(F)cc2)N1c1ccccc1 (centres undefined) | -42 | -209 | -2 | 5 | 0 | 3
CCOc1ccc(C2C3=C(CCCC3=O)Nc3nc4ccccc4n32)cc1OC (centres undefined) | -1 | 3 | 1 | -3 | 2 | 1
CCOc1c(OC)cccc1C1CN2C(=O)CN(C)C(=O)[C@]2(C)c2[nH]c3ccccc3c21 (some centres undefined) | -3 | -34 | 4 | 2 | 2 | -3
COc1ccc(NC(=O)CSc2nc3ccccc3c3nc(C)nn23)cc1OC | 37* | 41* | 6 | 32* | 5 | 0
COc1ccc(C(=O)O)cc1S(=O)(=O)N(CCc1ccccc1)Cc1ccccc1 | 13 | 3 | 0 | 39* | 0 | 5
Cc1ccc(C)c(NC(=O)CCS(=O)(=O)c2ccc3nc(C)sc3c2)c1 | 1 | -1 | 1 | 26 | 0 | 1
COc1ccc2[nH]c3c(c2c1)CCN1C(=O)CN(Cc2cccc(Cl)c2)C(=O)[C@]31C | -3 | 0 | -5 | 5 | 4 | 0
O=C(CNc1nc(Nc2ccccc2F)nc(Nc2ccccc2F)n1)Nc1ccccc1 | 7 | 6 | 8 | 81* | 2 | 29
CC(=O)N1CCN(c2oc(-c3ccc(COc4ccc(C)cc4)o3)nc2C#N)CC1 | 8 | 11 | -16 | 7 | 8 | -2
